According to PubChem BioAssay (Tox21):
Several values for one entry are separate records, joined by “and”; a condition that tells them apart may be missing. Equal entries are not always repeated. Inconclusive results are not listed. A structure can be active in one record and inactive in another. Activity calls are given as the source filed them. Unless noted, the call rests on the fitted dose curve; in most records, active means well fitted curve in the direction sought with a large enough effect in the repeat runs; inconclusive means weak or mixed curves; inactive means no such curve, though single readings can be large; an effect the other way counts as inactive or inconclusive.

Columns and labels:
[1] = molecular target: Retinoic acid receptor RXR-alpha (Homo sapiens) (UniProt P19793); assay: qHTS assay to identify small molecule agonists of the RXR signaling pathway (AID 1159527; calls by dose curve; further: nearly all actives have a fitted effect of over 35% in size)
Sequence of Retinoic acid receptor RXR-alpha (Homo sapiens) (P19793 whole entry, looked up): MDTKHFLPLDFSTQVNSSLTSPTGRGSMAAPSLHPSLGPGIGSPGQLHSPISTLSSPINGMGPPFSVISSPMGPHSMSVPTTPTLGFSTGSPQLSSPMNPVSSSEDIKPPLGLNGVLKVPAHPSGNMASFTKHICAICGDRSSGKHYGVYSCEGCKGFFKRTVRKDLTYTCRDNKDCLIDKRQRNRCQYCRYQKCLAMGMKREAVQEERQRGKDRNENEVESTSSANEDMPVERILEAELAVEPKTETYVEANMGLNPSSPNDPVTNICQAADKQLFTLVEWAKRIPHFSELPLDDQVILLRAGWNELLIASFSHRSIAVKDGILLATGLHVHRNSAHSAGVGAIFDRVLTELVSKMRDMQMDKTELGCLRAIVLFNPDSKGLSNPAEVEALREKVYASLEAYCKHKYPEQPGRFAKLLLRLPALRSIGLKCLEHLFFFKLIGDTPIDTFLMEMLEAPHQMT
In short: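 Read-out: beta-lactamase FRET ratio (405 nm excitation, 460 and 530 nm emission) after 2 hr substrate loading at room temperature. Cells were RXR-alpha-UAS-bla HEK 293T treated with compounds for 16 hr in 2% charcoal-stripped FBS medium.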

[2] = qHTS assay to identify small molecule agonists of the RXR signaling pathway - cell viability counter screen (AID 1159529); further: nearly all actives have a fitted effect of over 50% in size
In short: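 HEK 293T RXRa-bla cells, 2% CS-FBS; 5 h settle; cpd 16 h 37 C, 5% CO2; CellTiter-Glo 30 min RT, luminescence. Tetraoctyl ammonium bromide as positive control.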

[3] = qHTS assay to identify small molecule antagonists of the retinoid acid receptor (RAR) signaling pathway - cell viability counter screen (AID 1159551); further: nearly all actives have a fitted effect of over 35% in size
In short: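 Measured by luminescent ATP detection, viability reflects C3RL4 cells treated 6 h at 37 C with test chemicals in the presence of 1 uM (final) retinol.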

[4] = qHTS assay to identify small molecule antagonists of the retinoic acid receptor (RAR) signaling pathway (AID 1159552; further: nearly all actives have a fitted effect of over 50% in size)
In short: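 Cells of the C3RL4 line were seeded, incubated overnight, then dosed with compounds in DMSO followed immediately by retinol (1 uM final). Six hours later luciferase detection reagent went in; signal was measured after 30 min at RT.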

[5] = qHTS assay to identify small molecule agonists of the retinoic acid receptor (RAR) signaling pathway (AID 1159553); details: C3RL4 RARE luciferase reporter, agonist, 6 h; activation: at 73.3 µM (top of the series) unless noted; further: potency means the concentration at half of the fitted maximal effect
In short: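 6 hr compound exposure (DMSO vehicle) of overnight-plated C3RL4 RARE-luc cells at 37 C; luminescence quantified after 30 min RT with luciferase reagent.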

[6] = qHTS assay to identify small molecule antagonists of the estrogen related receptor (ERR) signaling pathway from Tox21 library - cell viability counter screen (AID 1224834); further: nearly all actives have a fitted effect of over 30% in size
In short: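 Seeded ERR cells were rested 6 h at 37 C/5% CO2 before compounds, positive and negative controls or DMSO were added. Incubation continued for 17.5 h, and viability was then quantified by CellTiter-Fluor fluorescence.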

[7] = molecular target: Luciferin 4-monooxygenase (Photinus pyralis) (UniProt P08659); assay: qHTS assay to identify small molecule inhibitors of firefly luciferase (AID 1224835); further: nearly all actives have a fitted effect of over 25% in size; further: potency means the concentration at half of the fitted maximal effect
Sequence of Luciferin 4-monooxygenase (Photinus pyralis) (P08659 whole entry, looked up): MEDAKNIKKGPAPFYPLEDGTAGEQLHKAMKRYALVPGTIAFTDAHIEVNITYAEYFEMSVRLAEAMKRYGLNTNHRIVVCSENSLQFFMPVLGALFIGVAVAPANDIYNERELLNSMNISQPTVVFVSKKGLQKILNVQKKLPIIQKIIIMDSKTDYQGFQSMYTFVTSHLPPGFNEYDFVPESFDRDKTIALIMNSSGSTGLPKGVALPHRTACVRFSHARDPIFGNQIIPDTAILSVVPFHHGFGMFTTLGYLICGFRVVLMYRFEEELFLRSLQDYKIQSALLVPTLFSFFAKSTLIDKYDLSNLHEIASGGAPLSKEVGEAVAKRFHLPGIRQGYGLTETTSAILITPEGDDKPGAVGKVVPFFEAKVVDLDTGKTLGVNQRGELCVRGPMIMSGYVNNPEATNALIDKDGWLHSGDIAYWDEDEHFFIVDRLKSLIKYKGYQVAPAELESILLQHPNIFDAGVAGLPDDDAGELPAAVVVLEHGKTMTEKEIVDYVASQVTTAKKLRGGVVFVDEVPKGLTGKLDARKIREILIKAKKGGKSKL
In short: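 Biochemical qHTS: compounds run as interplate titrations against purified firefly enzyme, with D-luciferin and ATP each at its KM concentration. Light output recorded by CCD imaging.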

[8] = qHTS assay to identify small molecule agonists of the constitutive androstane receptor (CAR) signaling pathway - cell viability counter screen (AID 1224836); further: nearly all actives have a fitted effect of over 45% in size
In short: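 HepG2-CYP2B6-hCAR, 2500 cells/well, 4 h pre-incubation; cpd 15 conc + PK11195 0.75 uM final; 23 h, 37 C/5% CO2; CellTiter-Fluor, fluorescence.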

[9] = qHTS assay to identify small molecule antagonists of the constitutive androstane receptor (CAR) signaling pathway - cell viability counter screen (AID 1224837); further: nearly all actives have a fitted effect of over 45% in size
In short: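 To flag cytotoxic false antagonists, HepG2 hCAR/CYP2B6-2.2kb cells were treated 23 hr with 15-concentration compound series and 50 nM CITCO at 37 C/5% CO2; CellTiter-Fluor fluorescence was the measured end point.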

[10] = qHTS assay to identify small molecule antagonists of the estrogen related receptor signaling pathway with the pleiotropic PPARgamma coactivator (PGC) from Tox21 10K library - cell viability counter screen (AID 1224840; active means well fitted cell-killing curve with a large enough effect in the repeat runs, not every such curve was filed as active; further: nearly all actives have a fitted effect of over 40% in size)
In short: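 Seeded PGC/ERR cells (2,000/well, 6 h, 37 C/5% CO2) get compound by pin tool; 17.5 h incubation at 37 C; CellTiter-Fluor added, 30 min, fluorescence measured.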

[11] = qHTS assay to identify small molecule antagonists of the estrogen related receptor signaling pathway with the pleiotropic PPARgamma coactivator (PGC) from Tox21 10K library (AID 1224841; call rule not given here; further: actives are mostly falling curves and most rising ones were filed inactive; nearly all actives have a fitted effect of over 50% in size)
In short: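 Test chemicals dissolved in DMSO were applied to pre-incubated (6 h) PGC/ERR cells at 2,000 cells/well for an 18 h, 37 C treatment; reporter luminescence was then read using One-Glo.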

[12] = qHTS assay to identify small molecule agonists of the estrogen related receptor signaling pathway with the pleiotropic PPARgamma coactivator (PGC) from Tox21 10K library (AID 1224842); further: nearly all actives have a fitted effect of over 15% in size
In short: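 PGC/ERR reporter cell line, 2,000 cells per well, incubated 6 h at 37 C before 23 nL compound in DMSO was added. After 18 h at 37 C, One-Glo luminescence read following 30 min at room temperature.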

[13] = molecular target: Thyrotropin receptor (Homo sapiens) (UniProt P16473); assay: qHTS assay to identify small molecule agonists of the thyroid stimulating hormone receptor (TSHR) signaling pathway (AID 1224843; calls by dose curve; further: nearly all actives have a fitted effect of over 45% in size)
Sequence of Thyrotropin receptor (Homo sapiens) (P16473 whole entry, looked up): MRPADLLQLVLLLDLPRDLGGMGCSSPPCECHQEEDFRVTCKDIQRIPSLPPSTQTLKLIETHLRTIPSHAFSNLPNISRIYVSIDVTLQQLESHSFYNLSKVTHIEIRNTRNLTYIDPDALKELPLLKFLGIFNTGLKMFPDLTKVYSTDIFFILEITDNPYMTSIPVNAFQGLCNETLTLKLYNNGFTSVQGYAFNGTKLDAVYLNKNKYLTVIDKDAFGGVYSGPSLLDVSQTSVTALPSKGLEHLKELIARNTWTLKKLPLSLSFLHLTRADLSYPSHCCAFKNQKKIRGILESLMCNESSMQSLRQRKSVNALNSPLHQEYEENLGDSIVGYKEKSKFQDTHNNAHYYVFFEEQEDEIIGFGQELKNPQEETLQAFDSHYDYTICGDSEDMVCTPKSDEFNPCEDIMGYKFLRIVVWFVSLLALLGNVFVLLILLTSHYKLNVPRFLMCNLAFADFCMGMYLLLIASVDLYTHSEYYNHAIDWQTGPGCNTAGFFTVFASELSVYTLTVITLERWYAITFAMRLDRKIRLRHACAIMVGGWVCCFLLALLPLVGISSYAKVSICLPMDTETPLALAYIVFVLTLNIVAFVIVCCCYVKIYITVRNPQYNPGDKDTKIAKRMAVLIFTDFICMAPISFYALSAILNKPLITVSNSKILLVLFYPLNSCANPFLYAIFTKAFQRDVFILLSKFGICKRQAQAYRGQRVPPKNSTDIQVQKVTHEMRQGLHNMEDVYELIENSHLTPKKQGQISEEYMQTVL
In short: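 HEK293/TSHR, 800 cells/well; cpd 30 min RT; add cAMP-d2 + anti-cAMP-cryptate, 1 h RT; fluorescence read on plate reader. 15-pt titration, n=3.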

[14] = qHTS assay to identify small molecule agonists of the hypoxia (HIF-1) signaling pathway - cell viability counter screen (AID 1224844; calls by dose curve; further: nearly all actives have a fitted effect of over 50% in size)
In short: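 HRE-bla ME-180; 0.5% dFBS; cpd 17 h, 37C, 5% CO2; CellTiter-Glo lum., 30 min RT, post-FRET read, same wells.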

[15] = qHTS assay to identify small molecule agonists of H2AX (AID 1224845; active means well fitted activation curve with a large enough effect in the signal ratio in the repeat runs, not every such curve was filed as active; the % refers to the signal ratio)
In short: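 Wild-type CHO-K1 cells, plated overnight, exposed 3hr at 37C to 15 concentrations (0.76% DMSO final). Lysed, then HTRF anti-pH2AX (S139) cryptate and anti-H2AX-d2 antibodies, 24 hr room temperature; 665/620 nm emission read.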

[16] = qHTS assay to identify small molecule agonists of the hypoxia (HIF-1) signaling pathway (AID 1224846; active means well fitted activation curve with a large enough effect in the signal ratio in the repeat runs, not every such curve was filed as active; the % refers to the signal ratio)
In short: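 Reporter induction in HRE-bla ME-180 cells is taken as agonism: cells sit 5 hrs after plating, receive compounds or DMSO only, incubate 17 hrs at 37C under 5% CO2, and are loaded with CCF4-AM for beta-lactamase FRET measurement.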

[17] = molecular target: Nuclear receptor subfamily 1 group I member 3 (Homo sapiens) (UniProt Q14994); assay: qHTS assay to identify small molecule antagonists of the constitutive androstane receptor (CAR) signaling pathway (AID 1224838);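 further: HepG2 cells stably expressing hCAR with CYP2B6 luciferase reporter stimulated by CITCO; nearly all actives have a fitted effect of over 40% in size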
Sequence of Nuclear receptor subfamily 1 group I member 3 (Homo sapiens) (Q14994 whole entry, looked up): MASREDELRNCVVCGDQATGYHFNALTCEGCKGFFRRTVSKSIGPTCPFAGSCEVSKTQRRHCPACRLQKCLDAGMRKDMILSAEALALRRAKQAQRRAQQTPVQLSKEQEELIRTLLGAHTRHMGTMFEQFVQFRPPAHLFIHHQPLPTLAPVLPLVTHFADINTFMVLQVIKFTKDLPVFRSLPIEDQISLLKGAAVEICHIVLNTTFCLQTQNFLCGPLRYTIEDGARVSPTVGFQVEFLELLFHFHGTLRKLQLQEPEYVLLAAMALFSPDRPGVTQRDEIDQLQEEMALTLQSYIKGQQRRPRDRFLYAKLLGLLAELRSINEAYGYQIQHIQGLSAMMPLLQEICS
In short: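 Human hepatoma HepG2 cells expressing hCAR and a CYP2B6 promoter (2.2 kb) luciferase construct; compound titration (15 points) with 50 nM CITCO final, 24 h at 37 C/5% CO2; luminescence via ONE-Glo after 30 min at room temperature.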

[18] = molecular target: Nuclear receptor subfamily 1 group I member 3 (Homo sapiens) (UniProt Q14994); assay: qHTS assay to identify small molecule agonists of the constitutive androstane receptor (CAR) signaling pathway (AID 1224839);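 further: HepG2 cells stably carrying human CAR and a CYP2B6 luciferase reporter; nearly all actives have a fitted effect of over 15% in size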
In short: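 HepG2-CYP2B6-hCAR cells, 2500/well, 4 h pre-incubation; compounds 15 conc.; PK11195 0.75 uM final; 24 h, 37 C/5% CO2; ONE-Glo luciferase read.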

[19] = qHTS assay to identify small molecule antagonists of the estrogen related receptor (ERR) signaling pathway - cell viability counter screen (AID 1224818)
In short: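 Compounds dissolved in DMSO were applied to ERR cells seeded at 2,000 per well 6 h earlier. Cell viability followed 17.5 h later via 30-min CellTiter-Fluor fluorescence.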

[20] = qHTS assay to identify small molecule antagonists of the estrogen related receptor signaling pathway with the pleiotropic PPARgamma coactivator (PGC) cell viability counter screen (AID 1224822)
In short: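 Counter screen for cell viability: PGC/ERR cells, 6 h pre-incubation after plating, 17.5 h compound exposure at 37 C, fluorescence from CellTiter-Fluor after 30 min.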

Measured: Potency

CC(C)N1C(=O)c2ccccc2NS1(=O)=O
not listed: [17] | [18] | [19] | [20]
inactive: all other assays above

Cc1ccc(N)cc1Cl
inactive and 56.4 µM (active): [7]
not listed: [11] | [12] | [19] | [20]
inactive: all other assays above

CN=C=S
not listed: [19] | [20]
inactive: all other assays above

Cc1[nH]c(=O)n(C(C)(C)C)c(=O)c1Cl
not listed: [11] | [12] | [19] | [20]
inactive: all other assays above

CCCCOC(=O)c1ccccc1C(=O)OCCCC
not listed: [13] | [19] | [20]
inactive: all other assays above

Cc1cc(Cl)ccc1O
not listed: [11] | [12] | [19] | [20]
inactive: all other assays above

CC(C)OC(=O)Nc1ccccc1
active: [5] 30.7 µM | [7] 40 µM and 35.6 µM
not listed: [18] | [19] | [20]
inactive: all other assays above

CCCN(CCC)N=O
not listed: [11] | [12] | [19] | [20]
inactive: all other assays above

Cc1ccccc1O
not listed: [11] | [12] | [19] | [20]
inactive: all other assays above

CC(Br)C(=O)O (stereo not drawn)
not listed: [11] | [12] | [19] | [20]
inactive: all other assays above

Nc1ccccc1C(=O)O
not listed: [19] | [20]
inactive: all other assays above

CC(C)OC(=O)Nc1cccc(Cl)c1
active: [5] 6.11 µM | [7] 31.3 µM and 35.6 µM
not listed: [17] | [18] | [19] | [20]
inactive: all other assays above

CC1C=[C-]C=C1.[C-]#[O+].[C-]#[O+].[C-]#[O+].[Mn]
not listed: [11] | [12] | [18] | [19] | [20]
inactive: all other assays above

O=[N+]([O-])c1ccc([As](=O)(O)O)cc1
not listed: [11] | [12] | [19] | [20]
inactive: all other assays above

c1cc2c3c(cccc3c1)CC2
not listed: [11] | [12] | [19] | [20]
inactive: all other assays above

NCC(O)c1ccc(O)cc1 (stereo not drawn)
not listed: [11] | [12]
inactive: all other assays above
